This is part of a sample that, as a whole, favours compounds with a hit. Of some 83,000 tested, about 20% had one in any assay.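 Assay: single dose, 48 h. Readout: percent growth (0 = no net growth; negative = cell death). Active: <10.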 Unmarked numbers belong to inactive results. The source made the active and inactive calls.

Among the data in PubChem BioAssay (NCI) are growth values, retold here.

Among the test systems are HCT-15 colon; HT29 colon; SNB-75 CNS; SNB-19 CNS; U251 CNS; PC-3 prostate; SK-MEL-5 melanoma; UACC-62 melanoma; LOX IMVI melanoma; SK-MEL-28 melanoma; SK-MEL-2 melanoma; EKVX NSCLC; SN12C renal; UO-31 renal; ACHN renal; CAKI-1 renal; CCRF-CEM leukemia; MOLT-4 leukemia; TK-10 renal; A498 renal.
Common to all, as to experiment: NCI-60 one-dose screen, 48 h (100 = growth as untreated, 0 = no growth, -100 = all killed)
Details in all cases: 10 µM unless noted

As for `Cl.Fc1c[c-]c(-c2ccccn2)c(F)c1.[Pt].c1ccc(P(c2ccccc2)C([PH+](c2ccccc2)c2ccccc2)[PH+](c2ccccc2)c2ccccc2)cc1`, the growth is 56.1% in the assay with HCT-15 colon; 11.8% in the assay on HT29 colon; 7.77% (active) in the assay on SNB-75 CNS; 27.1% in the assay with SNB-19 CNS; 16.4% with U251 CNS; 7.49% (active) in the assay on PC-3 prostate. For the same compound, the growth is -91% (active) in the assay on SK-MEL-5 melanoma; 23.2% in the assay with UACC-62 melanoma; 11.7% with LOX IMVI melanoma; 34.4% in the assay on SK-MEL-28 melanoma; 7.06% (active) in the assay with SK-MEL-2 melanoma; 20.8% in the assay with EKVX NSCLC. The growth in the assay with SN12C renal was 11.2%; with UO-31 renal, -5.69% (active); in the assay on ACHN renal, 17.5%; in the assay with CAKI-1 renal, -1.81% (active); in the assay on CCRF-CEM leukemia, 17.3%; with MOLT-4 leukemia, 13.2%.
On to `COc1ccc2c(c1)/C(=C\c1sc(=S)[nH]c1O)C(C(=O)O)=N2`, for which the growth is 100% with HCT-15 colon; 104% in the assay with HT29 colon; 84.6% in the assay on SNB-75 CNS; 100% in the assay with SNB-19 CNS; 98.3% in the assay with U251 CNS; 99.4% in the assay on PC-3 prostate. Further, the growth is 101% in the assay with SK-MEL-5 melanoma; 91.4% in the assay on UACC-62 melanoma; 96.6% in the assay on LOX IMVI melanoma; 111% in the assay with SK-MEL-28 melanoma; 99.4% in the assay with SK-MEL-2 melanoma; 93.6% in the assay on EKVX NSCLC. Besides, the growth is 100% in the assay on SN12C renal; 82.6% with UO-31 renal; 99.8% with ACHN renal; 86.2% in the assay with CAKI-1 renal; 95.7% in the assay with CCRF-CEM leukemia; 103% in the assay on MOLT-4 leukemia.
In the case of `CCN(CC)CCOC(=O)N1c2ccccc2Sc2ccccc21`, the growth is 102% with HCT-15 colon; 75.9% with HT29 colon; 84.2% with SNB-75 CNS; 97.8% in the assay on SNB-19 CNS; 91.8% in the assay with U251 CNS; 68.8% in the assay with PC-3 prostate. Further, the growth is 94.2% in the assay on SK-MEL-5 melanoma; 91% in the assay with UACC-62 melanoma; 96.7% with LOX IMVI melanoma; 101% with SK-MEL-28 melanoma; 97.9% with SK-MEL-2 melanoma; 106% in the assay on EKVX NSCLC. The growth with SN12C renal is 101%; with UO-31 renal, 87.9%; with TK-10 renal, 88.2%; in the assay on A498 renal, 97.1%; with CCRF-CEM leukemia, 69.1%; in the assay on MOLT-4 leukemia it was 96.1%.
For the compound `c1ccc2[nH]c(SSc3nc4ncncc4[nH]3)nc2c1`, the growth in the assay with HCT-15 colon is 26.9%; with HT29 colon, 29.5%; with SNB-75 CNS it was 45.5%; in the assay with SNB-19 CNS it was 84.4%; in the assay with U251 CNS it was 54%; with PC-3 prostate, 42.9%. Further, the growth with SK-MEL-5 melanoma is 28.1%; with UACC-62 melanoma, 12.7%; with LOX IMVI melanoma, 4.64% (active); in the assay with SK-MEL-28 melanoma it was 86%; with SK-MEL-2 melanoma, 57.2%; in the assay on EKVX NSCLC, 67.5%. Further, the growth is 42.3% in the assay on SN12C renal; 31.6% in the assay on UO-31 renal; 32.2% in the assay with ACHN renal; -46.4% (active) with CAKI-1 renal; 61.7% in the assay on A498 renal; 24.7% with CCRF-CEM leukemia. The growth in the assay on MOLT-4 leukemia was 26%.
Turning to `C[N+](C)(C)CCOC(OCC[N+](C)(C)C)(c1ccccc1)c1ccccc1`, the growth was 104% in the assay on HCT-15 colon; 104% with HT29 colon; 87.3% in the assay with SNB-75 CNS; 93.9% with SNB-19 CNS; 104% in the assay with U251 CNS; 92.7% in the assay with PC-3 prostate. Moreover, the growth was 110% in the assay with SK-MEL-5 melanoma; 99.3% with UACC-62 melanoma; 98.6% in the assay on LOX IMVI melanoma; 104% in the assay on SK-MEL-28 melanoma; 99.4% in the assay with SK-MEL-2 melanoma; 111% with EKVX NSCLC. The growth in the assay with UO-31 renal is 89.1%; in the assay on TK-10 renal, 109%; with ACHN renal, 97.6%; in the assay on CAKI-1 renal, 101%; in the assay on A498 renal, 113%; with CCRF-CEM leukemia it was 105%. Further, the growth in the assay with MOLT-4 leukemia is 102%.
On to `COc1cc2c(cc1OC)-c1ccc3cc4c(cc3c1N(CCCn1ccnc1)C2)OCO4`, for which the growth was 95.7% in the assay on HCT-15 colon; 27.6% with HT29 colon; 13.2% in the assay on SNB-75 CNS; 17.2% with SNB-19 CNS; -6.84% (active) in the assay on U251 CNS; 37.6% in the assay with PC-3 prostate. Further, the growth in the assay on SK-MEL-5 melanoma was 8.78% (active); in the assay with UACC-62 melanoma, -20.4% (active); in the assay with LOX IMVI melanoma, 1.62% (active); in the assay on SK-MEL-28 melanoma it was 59.2%; in the assay with SK-MEL-2 melanoma it was 37.7%; in the assay on EKVX NSCLC it was 98.2%. Further, the growth in the assay on SN12C renal is 18.1%; in the assay on UO-31 renal, 80.8%; in the assay on TK-10 renal, 91.3%; with A498 renal, 85.2%; in the assay with CCRF-CEM leukemia, 1.56% (active); with MOLT-4 leukemia, 2.11% (active).
With `CCOC(=O)c1c(C)nc2c(c1N)/C(=C/c1ccc(OC)cc1)C(=O)N2Cc1ccc(F)cc1`, the growth in the assay on HCT-15 colon is -80.6% (active); in the assay on HT29 colon, -75.9% (active); with SNB-75 CNS, -13.7% (active); in the assay with SNB-19 CNS, -67.4% (active); with U251 CNS, -81.5% (active); in the assay with PC-3 prostate it was -52.5% (active). The growth in the assay on SK-MEL-5 melanoma was -87.9% (active); in the assay with UACC-62 melanoma, -78.2% (active); in the assay with LOX IMVI melanoma it was -93.1% (active); in the assay on SK-MEL-28 melanoma, -39.9% (active); with SK-MEL-2 melanoma, -27.5% (active); in the assay on EKVX NSCLC, 9.23% (active). Besides, the growth in the assay with SN12C renal was -40% (active); in the assay on UO-31 renal it was -38.4% (active); in the assay with TK-10 renal, -70.8% (active); in the assay on A498 renal, -44.2% (active); with CCRF-CEM leukemia it was -5.4% (active); in the assay with MOLT-4 leukemia, 1.64% (active).
Regarding `CN(C)CCCCNc1ccc(NCCCCN(C)C)c2c1C(=O)c1c(O)ccc(O)c1C2=O`, the growth in the assay with HCT-15 colon is -66.4% (active); in the assay with HT29 colon, -52.3% (active); in the assay on SNB-75 CNS it was 79.5%; in the assay on SNB-19 CNS, 2.06% (active); in the assay with U251 CNS it was -85.6% (active); with PC-3 prostate, -76.9% (active). Further, the growth was 89.4% in the assay with SK-MEL-5 melanoma; 104% with UACC-62 melanoma; -79% (active) with LOX IMVI melanoma; 112% with SK-MEL-28 melanoma; 98.2% with SK-MEL-2 melanoma; -76.2% (active) in the assay with EKVX NSCLC. Further, the growth in the assay on SN12C renal was 64.2%; in the assay with TK-10 renal it was -93.6% (active); in the assay on ACHN renal, -89.2% (active); in the assay on CAKI-1 renal it was -91.7% (active); in the assay on A498 renal it was 92.4%; in the assay with CCRF-CEM leukemia, -28.5% (active). In addition, the growth with MOLT-4 leukemia is -34.6% (active).
